High-throughput results (PubChem BioAssay)
ATG4B inh: ATG4B protease inhibitors, primary screen, biochemical, fluorescence, uHTS; Cysteine protease ATG4B (Homo sapiens), Q9Y4P1; ATG4B cleavage of LC3-PLA2, NBD-HPC fluorescence, 1 h; inhibition, % at 8.33 µM; hit rate 0.51% among 340,000; AID 504462, 2011; in the data active = inhibition above about 40%
Target sequence (Q9Y4P1 whole entry, looked up): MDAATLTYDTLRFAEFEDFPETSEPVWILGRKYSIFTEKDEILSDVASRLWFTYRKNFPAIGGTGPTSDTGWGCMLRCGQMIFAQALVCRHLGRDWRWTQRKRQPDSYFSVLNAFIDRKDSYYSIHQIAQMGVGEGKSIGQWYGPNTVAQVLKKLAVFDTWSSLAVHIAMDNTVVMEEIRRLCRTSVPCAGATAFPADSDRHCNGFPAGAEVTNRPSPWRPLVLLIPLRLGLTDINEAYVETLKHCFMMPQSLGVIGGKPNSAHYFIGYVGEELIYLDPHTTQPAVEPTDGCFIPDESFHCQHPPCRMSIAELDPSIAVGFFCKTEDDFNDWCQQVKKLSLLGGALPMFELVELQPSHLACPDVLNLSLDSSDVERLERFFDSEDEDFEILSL
GRK2 inh: compounds blocking aptamer binding on GRK2 – biochemical, human GRK2, bead flow cytometry, HTS, primary screen | FAM-aptamer displacement from GRK2 | Beta-adrenergic receptor kinase 1 (Homo sapiens), P25098 | AID 488847, 2010 | hit rate 0.59% among 330,000 | inhibition of aptamer binding, % at 10 µM;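 active = inhibition of aptamer binding above 40%, roughly 3 SD of noise, on plates passing a quality check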;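 also: median bead fluorescence of bound FAM aptamer so fluorescent compounds give negative values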
Efflux pump mplx: inhibitors of Candida efflux pumps in yeast, primary screen, S. cerevisiae, Nile Red, multiplex; S. cerevisiae Candida pump triplex; inhibition, % at 10 µM; hit rate 0.44% among 330,000;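 active = plate passing quality check with inhibition over a set limit, or well fluorescence over plate mean plus 4 SD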;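 also: Nile Red retained in pooled yeast measured as flow cytometry median fluorescence; 0% = buffer negative control and 100% = Enniatin B positive control; higher means more Nile Red kept so more efflux inhibition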
CR mimetic SO: reduction of superoxide in aged yeast, primary screen, HTS. S. cerevisiae aged cells, superoxide DHE fluorescence; active compounds read low. hit rate 0.18% among 330,000. superoxide response (% of plate mean), % at 10 µM;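 active = superoxide response under a set limit, about three screen SD below normal, cut at about 65% in these data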;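 also: yeast aged for seven days with compound at 30 °C before DHE staining; 100% = average MFI of all compound-treated wells on the plate with controls excluded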
GRK2 inh confirm: GRK2 aptamer-displacing inhibitors, retest, confirmation, biochemical, cherry pick 1, bead flow cytometry; aptamer displacement, % at 10 µM; bead-bound GRK2, FAM-aptamer displacement; hit rate 4% among 2,000; shares compounds with GRK2 inh;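 active = aptamer displacement above 40%, near three times the noise of non-fluorescent compounds, on plates passing quality checks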;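 also: negative values mostly reflect intrinsic compound fluorescence rather than true enhancement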
Aptamer quench SP: counter-screen for GRK2 aptamer inhibitors: fluorescent aptamer quenchers; shares compounds with GRK2 inh; fluorescence response (% of DMSO), % at 10 µM; AID 504580; 2,000 tested, under 10 active; Carboxyfluorescein RNA aptamer on beads, flow cytometry quenching; active compounds read low;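 active = compounds that quench the bead-bound fluorescent RNA probe, cutting fluorescence to under half of the solvent control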;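 also: counterscreen run without GRK2 so only probe quenching by compound is measured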
* hit, by the source's call. A selection: hits, their analogues and other compounds. The true share with any hit is near 1.6%.

Results for C=CCNC(=O)c1c(Cl)cnn1-c1ccc(C)cc1 ?
ATG4B inh: 0; GRK2 inh: 2; Efflux pump mplx: 0; CR mimetic SO: 95

What do the screens show for `COc1ccc(NC(=O)CSc2nncn2C)c([N+](=O)[O-])c1`?
ATG4B inh: -8; GRK2 inh: 51*; Efflux pump mplx: -3; CR mimetic SO: 102; GRK2 inh confirm: -1; Aptamer quench SP: 104

How did C[C@@H](NC(=O)Cn1ccc(N)nc1=O)c1cccc2ccccc12 do in these assays?
ATG4B inh: 0; GRK2 inh: 0; Efflux pump mplx: 1; CR mimetic SO: 112

What do the screens show for `CC(C)(C)c1ccc(CSc2ccc(S(=O)(=O)N3CCOCC3)cn2)cc1`?
ATG4B inh: -7; GRK2 inh: 0; Efflux pump mplx: 0; CR mimetic SO: 98

How did Cc1cccc(N=C2NC(=O)/C(=C/c3cccn3C)S2)c1 do in these assays?
ATG4B inh: 12; GRK2 inh: 1; Efflux pump mplx: 0; CR mimetic SO: 88

What do the screens show for `COc1ccc(NS(=O)(=O)c2cc(C(=O)N3CCN(C/C=C/c4ccccc4)CC3)ccc2C)cc1`?
ATG4B inh: -16; GRK2 inh: 0; Efflux pump mplx: 0; CR mimetic SO: 83

How did CSc1ncc(Cl)c(C(=O)Nc2ccc(NC(C)=O)cc2)n1 do in these assays?
ATG4B inh: 7; GRK2 inh: 0; Efflux pump mplx: 0; CR mimetic SO: 94

How did Cc1cccc(-n2c(N)c(C(=O)NCCN3CCOCC3)c3nc4ccccc4nc32)c1 do in these assays?
ATG4B inh: -10; GRK2 inh: 100*; Efflux pump mplx: 0; CR mimetic SO: 94; GRK2 inh confirm: 1; Aptamer quench SP: 95

How did Cc1ccc(S(=O)(=O)N2CCN(C(=O)c3cc4c(s3)CCCC4)CC2)cc1 do in these assays?
ATG4B inh: 0; GRK2 inh: 1; Efflux pump mplx: 0; CR mimetic SO: 100

Results for O=C/C=C/c1coc2ccc3ccccc3c2c1=O ?
ATG4B inh: -8; GRK2 inh: 0; Efflux pump mplx: 0; CR mimetic SO: 99

Results for Cc1ccc(C)c(NC(NC(=O)c2ccccn2)C(Cl)(Cl)Cl)c1 (configuration not stated) ?
ATG4B inh: -3; GRK2 inh: 0; Efflux pump mplx: 0; CR mimetic SO: 104

What do the screens show for `CCn1cc(CNC(=O)c2cc(Cl)ccc2OC)c(C)n1`?
ATG4B inh: -8; GRK2 inh: 1; Efflux pump mplx: 0; CR mimetic SO: 94

What do the screens show for `CCCN(CCC)S(=O)(=O)c1ccc(C(=O)NCc2ccco2)cc1`?
ATG4B inh: 4; GRK2 inh: 64*; Efflux pump mplx: 0; CR mimetic SO: 94; GRK2 inh confirm: -2; Aptamer quench SP: 103

Results for Cc1ccc(NC(=O)CSc2nnc(C3CC3)n2CC2CCCO2)cc1C (configuration not stated) ?
ATG4B inh: 5; GRK2 inh: 2; Efflux pump mplx: 0; CR mimetic SO: 99

What do the screens show for `CCN(CC)CCn1c(=S)[nH]c2cc(C(=O)NCc3ccccc3Cl)ccc2c1=O`?
ATG4B inh: 4; GRK2 inh: 1; Efflux pump mplx: 0; CR mimetic SO: 97

How did Cc1nn(-c2ccc(F)cc2)c(Cl)c1/C=C(\CC(=O)O)c1nc2ccccc2s1 do in these assays?
ATG4B inh: 5; GRK2 inh: 2; Efflux pump mplx: 0; CR mimetic SO: 139; GRK2 inh confirm: 2; Aptamer quench SP: 98

What do the screens show for `O=C(CC1SC(N2CCCCC2)=NC1=O)Nc1cccc(C(=O)N2CCCC(C(F)(F)F)C2)c1` (configuration not stated)?
ATG4B inh: -9

Results for CC(=O)OCC1=C(C(=O)O)N2C(=O)C(NC(=O)Cn3nc(C(F)F)c(Cl)c3C)C2SC1 (configuration not stated) ?
ATG4B inh: 9; GRK2 inh: 2; Efflux pump mplx: 0; CR mimetic SO: 97; GRK2 inh confirm: 3; Aptamer quench SP: 101
